# FAS-TE inh = blocks the thioesterase domain of human fatty acid synthase | P49327 | recombinant FAS-TE, OMFH fluorogenic substrate, fluorescence endpoint | inhibition, % at 15 µM | 0.67% of 360,000 active;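 active = compounds whose normalised, plate-corrected inhibition of enzyme fluorescence in the single-dose primary screen is 50% or more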;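 also: 0% = DMSO with enzyme and 100% = substrate without enzyme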
# NadD inh = blocks S. aureus nicotinate mononucleotide adenylyltransferase | purified NadD enzyme, colorimetric absorbance read-out | inhibition, % at 20 µM | 0.78% of 360,000 active | AID 602399; in the data active = inhibition above about 26%
# CRFR2-BP antag = antagonists of CRF-binding protein/CRF-R2 receptor complex; HEK293 CRF-R2/CRF-BP, CRF-induced calcium fluorescence; inhibition, % at 11.8 µM; 0.59% of 350,000 active; AID 588475;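 active = inhibition of the ligand-induced calcium signal above about 50% at the single tested concentration, limit read from the data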
# NRP1-CendR mod = modulators of CendR peptide binding to human neuropilin-1; FAM-RPARPAR peptide binding to NRP-1, fluorescence polarization; inhibition, % at 25 µM; 0.85% of 360,000 active; AID 602438;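 active = inhibition or corrected inhibition above about 18%, plus a signal ratio from 0.5 to 1.5, limit read from the data, passing the limit was not always enough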
# Myeloid diff 2 = compounds promoting myeloid differentiation; ER-HoxA9 myeloid progenitors, lysozyme-GFP differentiation, flow cytometry; calls only at 10 µM; 1% of 360,000 active;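 active = normalized GFP-positive differentiation at or above the plate's own cutoff, the solvent-only control mean plus 3 SD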;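 also: cells exposed to compound for four days before flow analysis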
# NadD conf = NadD (S. aureus) inhibition, single concentration confirmation. purified S. aureus NadD, colorimetric enzyme assay. AID 624309. 13% of 2,000 active. shares compounds with NadD inh. inhibition, % at 20 µM; in the data active = inhibition mostly above about 42%, no sharp cut-off; inactive = mostly below about 42%
# * marks the source's active call; other numbers are inactive results; i = inactive; ? = inconclusive; . = no result given; + = active, no number. This is a sample that favours compounds with a hit; in the whole collection about 3.6% have one here.
SMILES,FAS-TE inh,NadD inh,CRFR2-BP antag,NRP1-CendR mod,Myeloid diff 2,NadD conf
Cc1ccccc1C(=O)Nc1nnc(CC(=O)N/N=C/c2cn(Cc3ccccc3)c3ccccc23)s1,1.7,45.4*,-6.3,-9.6,i,16.5
COc1ccc(/C=C2/SC(=S)N(Cc3ccccc3)C2=O)cc1O,16.0,-6.3,-6.4,-15.6,i,.
O=C(COc1ncnc2sccc12)Nc1ccc(F)cc1F,-2.2,30.1*,6.6,-1.7,i,8.9
Clc1ccc(C(Cn2ccnc2)OCc2c(Cl)cccc2Cl)c(Cl)c1 (stereo not given),25.5,33.4*,-13.8,6.2,+,21.2
CCOc1ccc(NC(=O)c2ccc(NC(=O)CSc3nc4ccccc4c(=O)[nH]3)cc2)cc1,1.2,43.0*,2.9,-1.5,i,7.2
Cc1cc(C(=O)N/N=C/c2ccc(-c3ccc([N+](=O)[O-])cc3C)o2)n[nH]1,-9.0,21.6,-31.2,-45.8,i,.
Cc1ccc2nc3c(cc(S(=O)(=O)c4ccccc4)c(=N)n3Cc3ccco3)c(=O)n2c1,24.1,30.6*,-18.1,-30.2,i,22.2
Oc1csc(Cc2nc(-c3ccc4ccccc4c3)cs2)n1,-3.1,56.0*,1.6,-10.8,i,38.1
COc1ccc([C@H]2C[C@H](O)[C@@H](n3cc(COC(=O)c4ccccc4)nn3)CN2C(=O)C2CCCCC2)cc1,9.2,2.7,5.6,6.8,i,.
S=c1[nH]nc(-c2cc(-c3ccccc3)n[nH]2)n1/N=C/c1ccc(Br)s1,14.8,43.2*,-2.4,-14.4,i,42.0
Cc1ccc(/C=C/c2nc3sc(C(=O)O)c(C)c3c(=O)[nH]2)cc1[N+](=O)[O-],7.0,35.8*,15.0,-46.4,i,0.8
Cc1ccc(C(O)P(=O)(OCc2ccccc2)c2ccc(N(C)C)cc2)cc1 (stereo not given),8.6,-3.8,5.3,-0.3,i,.
COc1ccc(-c2csc(NC(=O)c3ccccc3F)n2)cc1,24.2,-3.9,-3.2,6.7,i,.
O=c1[nH]c(Cn2nnc(-c3ccccc3)n2)nc2scc(-c3ccccc3)c12,-8.8,30.4*,-8.8,-7.9,i,20.7
CC1CCCCC1NC(=O)COC(=O)c1c2c(nc3ccccc13)/C(=C\c1ccco1)CC2 (stereo not given),11.1,79.3*,-4.8,-36.7,i,50.9*
CC(C)Sc1nc2sc3c(c2c2nnc(SCC(=O)NCc4ccco4)n12)CCCC3,20.5,38.4*,-12.5,-55.1,i,37.2
COC(=O)Cn1c(=NC(=O)c2cc(-c3cccs3)nc3ccccc23)sc2cc(S(N)(=O)=O)ccc21,19.9,30.9*,-16.2,-25.2,i,16.3
Cc1cc(C)n2nc(C(=O)OCC(=O)N(CC(C)C)C3CCS(=O)(=O)C3)nc2n1 (stereo not given),-7.6,1.6,-1.1,13.4,i,.
N/C(=N\N=C\c1cccs1)SC1CC(=O)N(c2ccc(Br)cc2)C1=O (stereo not given),8.8,13.3,-40.0,-3.2,i,.
CC(C)C[C@@H](CN1CCC[C@H]1CN1C(=O)C(=O)NC[C@@H]1Cc1ccc(O)cc1)N1C[C@H](Cc2ccccc2)N(CC2CCCCCC2)C(=O)C1=O,28.0,38.1*,.,-21.6,i,31.7
CC1(C(=O)NS(=O)(=O)c2ccc(Br)cc2)CCN1C(=O)C1CCCCC1 (stereo not given),-3.8,2.3,.,-2.7,i,.
Cc1cc(-c2ccc(C)c(S(=O)(=O)N3CCN(C(=O)c4ccco4)CC3)c2)on1,2.1,-4.3,-4.2,2.1,i,.
O=S(=O)(c1ccccc1)c1cnc(-c2ccccc2)nc1N1CCCC1,13.0,-4.1,19.2,-4.5,i,.
COc1ccc(-c2nc(=S)c3c([nH]2)Oc2ccc(C)cc2C3)cc1O,-5.0,30.2*,0.1,4.2,i,11.2
Cc1ccc(-n2c(SCC(=O)NC3CCS(=O)(=O)C3)nc3ccccc3c2=O)cc1C (stereo not given),-1.8,-1.9,-17.8,-7.9,i,.
SMILES,FAS-TE inh,NadD inh,CRFR2-BP antag,NRP1-CendR mod,Myeloid diff 2,NadD conf
C=CCn1c(=O)/c(=C/c2ccc(C)o2)s/c1=C(/C#N)C(=O)c1ccccc1,-42.9,30.3*,-79.4,-91.2,i,2.9
COCCNC(=O)C1(C)CCCN(Cc2ccccc2N(C)C)C1 (stereo not given),-3.8,-0.4,.,-7.3,i,.
N#CC1=C(N)OC2=C(C(=O)CC(c3ccco3)C2)C1c1ccc(OCc2c(F)cccc2Cl)cc1 (stereo not given),19.1,33.6*,11.1,-38.3,.,19.8
Cc1cc(-c2nnc(SCC(=O)Nc3nc(-c4ccc(Cl)cc4)cs3)o2)no1,-5.0,26.6*,11.1,-1.9,i,2.1
O=C(Nc1nc2c(F)cc(F)cc2s1)C1CC1,-0.2,-5.6,-1.0,-8.5,i,.
CCNC(=O)C1(C)CCN(C(=O)c2cc(F)ccc2C)C1 (stereo not given),-6.0,-1.6,.,-0.9,i,.
Cc1cccnc1C1=NOC(Cc2ccccc2)C(=O)N1C (stereo not given),-6.7,-2.1,.,-4.4,i,.
COC(=O)C[C@H]1C[C@H]2c3cc(NC(=O)Cc4ccncc4)ccc3O[C@H]2[C@@H](CO)O1,-9.9,-2.4,-21.0,-8.1,i,.
CC1(C)Cc2c(C#N)c(N3CCN(C(=O)c4ccccc4)CC3)nc(-c3ccco3)c2CS1,-4.4,43.3*,-5.8,-77.2,i,21.7
Cc1ccc(-n2c(SCC(=O)N3CCOCC3)nc(O)c(Cc3ccccc3)c2=O)cc1,-2.9,1.2,-9.5,3.0,i,.
CC(C)c1ccc(N(CC(=O)NCCCN2CCOCC2)S(=O)(=O)c2ccccc2)cc1,-4.4,-2.5,-2.1,-1.0,i,.
CCOC(=O)c1cnc(-n2nc(C)cc2C)nc1NNc1nc(-c2ccccc2)cc(-c2ccccc2)n1,12.0,34.9*,7.6,9.7,?,3.8
COc1cccc(C2C(C#N)=C(N)OC3=C2C(=O)CC(c2ccco2)C3)c1OCc1ccc(F)cc1 (stereo not given),15.8,31.0*,-3.0,-10.0,i,16.4
Cn1ccn(CCCCCCn2ccn(C)c2=S)c1=S,-1.6,-0.7,-2.8,-14.4,i,.
Cn1cnnc1SCc1ccc(-c2ccc(Br)cc2)o1,14.2,40.8*,3.5,-23.6,.,13.4
Cc1cccc2sc(NNC(=O)c3ccc(S(=O)(=O)N4CCc5ccccc5C4)cc3)nc12,17.7,37.8*,-28.2,-10.8,i,50.9*
